From PubChem BioAssay

target: E3 ubiquitin-protein ligase XIAP (Homo sapiens) (UniProt P98170); assay: small molecules binding XIAP protein – biophysical, small-molecule microarray, fluorescence 635 nm, primary screen (AID 1181); conditions: higher = more signal;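 further: score merges 667 nm emission and signal to noise over triplicate slides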
Sequence (P98170 whole entry, looked up): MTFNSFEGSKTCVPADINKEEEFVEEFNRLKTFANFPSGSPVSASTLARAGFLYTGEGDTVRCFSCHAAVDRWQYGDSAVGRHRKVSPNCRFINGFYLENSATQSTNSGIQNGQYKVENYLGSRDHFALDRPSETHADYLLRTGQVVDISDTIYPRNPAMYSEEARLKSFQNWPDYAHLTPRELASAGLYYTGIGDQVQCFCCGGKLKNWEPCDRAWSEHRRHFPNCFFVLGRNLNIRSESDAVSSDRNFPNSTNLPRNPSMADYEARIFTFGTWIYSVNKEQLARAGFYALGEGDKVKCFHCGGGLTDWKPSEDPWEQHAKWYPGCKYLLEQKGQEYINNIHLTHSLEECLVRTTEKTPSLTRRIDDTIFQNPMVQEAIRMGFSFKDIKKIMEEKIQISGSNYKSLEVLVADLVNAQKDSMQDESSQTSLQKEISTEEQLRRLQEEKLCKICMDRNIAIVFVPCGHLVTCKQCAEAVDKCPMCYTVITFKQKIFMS

SMILES	composite z-score
CN1C=C(C(=O)OCCS(C)(=O)=O)C(C(=O)OCCS(C)(=O)=O)=CC(c2ccc(CO)cc2)=CC1c1cccs1 (stereo not given)	0.246
C=C(C)C1CCC(C(O)C2C=CC3C(=O)N(C)C(=O)C3N2Nc2cc(OC)c(OC)c(OC)c2)CC1 (stereo not given)	0.153
O=C1NC(=O)C2C1C=CC(C(O)c1ccccn1)N2Nc1ccc(Cl)cc1Cl (stereo not given)	-0.131
CCCCC=C[C@@H](NC(=O)c1ccccc1)c1ccccc1	0.0348
C=C(C(=O)CC[C@H](OC(=O)c1ccccc1-c1ccccc1C(=O)O)c1ccccc1OCCO)C(C)C	0.194
COCCOC(=O)N1C(=O)[C@@]2(c3cc(C#CCC(C(=O)OC)C(=O)OC)ccc31)[C@H](c1ccc(O)cc1)N1[C@H](c3ccccc3)[C@H](c3ccccc3)OC(=O)[C@H]1[C@@H]2C(=O)NC[C@H](O)c1ccccc1	-0.187
[N-]=[N+]=NCc1ccccc1[C@@H]1OC(c2ccc(OCCCO)cc2)=N[C@]1(Cc1ccccc1N=[N+]=[N-])C(=O)NCCN1CCOCC1	-0.0826
CN1C(=O)C2C=CC(C(O)c3ccc(I)cc3)N(Nc3ccccc3)C2C1=O (stereo not given)	0.114
[N-]=[N+]=NCc1ccccc1[C@@H]1OC(c2ccc(OCCCO)cc2)=N[C@]1(Cc1ccccc1)C(=O)NCCN1CCOCC1	-0.0125
CC1(C)C(=O)C(c2ccccc2)=C2CN3C(=O)N(CCc4ccccc4)C(=O)C3(Cc3ccc(C(F)(F)F)cc3)C=C21 (stereo not given)	0.0322
O=C1N(CCS(=O)(=O)c2ccccc2)Cc2ccccc2[C@@H]2OC(c3ccc(OCCCO)cc3)=N[C@]12CCS(=O)(=O)c1ccccc1	-0.0062
CCOC(=O)C[C@H]1[C@H](OC(=O)c2cc3ccccc3oc2=O)[C@@H](NC(=O)c2ccc3ccccc3c2)c2cc(OCCCO)ccc2N1C(=O)Cc1ccc(OC)cc1	-0.169
CC(C)OC(=O)CC(=O)CC(O)c1ccc([N+](=O)[O-])cc1 (stereo not given)	-0.212
CO[C@H]1O[C@H](CO)[C@@H](OC(=O)CCc2ccccc2)[C@H](OC(=O)c2cc3ccccc3[nH]2)[C@H]1OC(=O)c1cc2ccccc2[nH]1	-0.156
C=CCNC(=O)[C@@H]1[C@H]2C(=O)O[C@H](c3ccccc3)[C@H](c3ccccc3)N2[C@H](c2ccc(OCCO)cc2)[C@@]12C(=O)N(C(=O)OCCOC)c1ccc(C#CCCO)cc12	-0.0161
COCCOC(=O)N1C(=O)[C@@]2(c3cc(C#CCCO)ccc31)[C@H](C(=O)N1CCCCCCC1)[C@H]1C(=O)O[C@H](c3ccccc3)[C@H](c3ccccc3)N1[C@@H]2c1ccccc1OCCO	0.113
COC(=O)[C@@]1(Cc2ccc(F)cc2)[C@H]2c3cc(C(=O)N4CCCC4)n(C)c3C[C@H]2CN1C(=O)c1ccccc1	0.49
COC(=O)[C@@]1(Cc2ccc(F)cc2)[C@H]2c3cc(C(=O)N(C)C)n(Cc4ccc(O)c(OC)c4)c3C[C@H]2CN1C(=O)c1ccccc1	0.0812
C=CCC(OC(C)=O)[C@@H]1[C@@H](N(Cc2ccc(-c3cccc(C(F)(F)F)c3)o2)C(=O)c2ccc(C)cc2)c2cc(OCCCO)ccc2N1C(=O)Cc1ccc(OC)cc1 (stereo not given in full)	0.0871
CN(C)CCCCNC(=O)[C@H]1C[C@H]2C(=O)N[C@@H](CCCC[N+](C)(C)C)C(=O)N2[C@H]1c1ccc(O)cc1	-0.0599
CCOC(=O)C1=C[C@@H](c2ccccc2)N(S(=O)(=O)c2ccc(C)cc2)[C@H]1c1ccccc1	0.125
C=CC[C@H](OC(=O)Nc1ccc(SC)cc1)c1ccc(OCCO)cc1	0.0264
O=C(O)[C@H]1C[C@H]2C(=O)N[C@@H](Cc3ccccc3)C(=O)N2[C@H]1c1cccc(OCCO)c1	-0.0323
CN(C)C(=O)[C@]1(CCS(=O)(=O)c2ccccc2)N=C(c2ccc(OCCCO)cc2)O[C@@H]1c1ccccc1	0.0651
CCOC(=O)C1=C[C@@H](C(C)(C)C)N(S(=O)(=O)c2ccc(C)cc2)[C@H]1c1ccc(C)cc1	-0.0017
